Data from PubChem BioAssay (NCI).
About 83,000 compounds went through this panel and 20% of them were active in at least one assay; those are over-represented in the sample as a whole.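 Each cell line was grown in a 96-well plate and treated with one concentration of compound for 48 hours. Values below 10 were considered active.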 Values without a mark were called inactive. The source made the active and inactive calls.

These compounds were tested on EKVX NSCLC (assay: NCI-60 one-dose screen, 48 h (100 = growth as untreated, 0 = no growth, -100 = all killed)). Conditions: 10 µM unless noted.

SMILES	growth
O=C(Nc1ccc(CN2CCOCC2)c(C(F)(F)F)c1)c1nc2ccc3[nH]ncc3c2c2c1CCCC2	87.3%
CC(C)[C@H]1CCC2=C3CC[C@]45OC(=O)[C@@]6(CCC(C)(C)C[C@H]64)CC[C@@]5(C)[C@]3(C)CC[C@@]21C	88.3% [100 µM]
Cc1ccc2c(c1)/C(=N\N=C/c1cn(C(C)C)c3ccccc13)C(=O)N2	61.9%
COc1ccc(C(=O)c2nccc3cc(OC)c(OC)cc23)cc1OC	90.1%
Nc1cc(C(=O)O)[nH]c(=S)n1	92.6%
CC1(C)CC[C@]2(C(=O)O)CC[C@]3(C)C(=CC[C@@H]4[C@@]5(C)C/C(=C/c6cccnc6)[C@H](O)C(C)(C)[C@@H]5CC[C@]43C)[C@@H]2C1	0.843% [100 µM] (active)
ClC1=C(Cl)C(Cl)=C(Cl)C1=Cc1ccccc1	-4.72% (active)
CCCCC(CCCCCC(CCCC)C1NC(C)Cc2cc(OC)c(OC)cc21)C1NC(C)Cc2cc(OC)c(OC)cc21 (configuration not stated)	-61.2% (active)
COc1ccccc1S(=O)Nc1ccccc1 (configuration not stated)	106%
Cc1cnc(N)nc1OCC(C)(C)CNC(=O)c1cccc(-c2ccc(S(=O)(=O)Nc3ccc4c(c3)N(C(=O)C3CC3)CCC4)cc2)c1	62.9%
C=C(C)[C@@H]1CC[C@]2(COC(=O)c3ccccc3C(=O)O)CC[C@]3(C)[C@H](CC[C@@H]4[C@@]5(C)CC[C@H](OC(=O)c6ccccc6C(=O)O)C(C)(C)[C@@H]5CC[C@]43C)[C@@H]12	39.5% [100 µM]
Cc1cc(N2CCCCCC2)nc(N2CCN(CC(=O)Nc3ccc4c(ccn4Cc4ccccc4)c3)CC2)n1	56%
CC1(C)C(=O)/C(=C\c2cccnc2)C[C@]2(C)[C@H]3CC[C@@H]4[C@H]5[C@H](C(=O)/C=C/c6cccnc6)CC[C@]5(C(=O)O)CC[C@@]4(C)[C@]3(C)CC[C@@H]12	-73% [100 µM] (active)
CCN(CC)CCSC(=O)C(O)(c1ccccc1)C1CCCC1 (configuration not stated)	120%
O=C(NNc1ccc(-c2ccccc2)nn1)c1ccccc1	95.2%
Cc1cc2c(C(C)C)c(O)c(O)c(C=NCc3ccoc3)c2c(O)c1-c1c(C)cc2c(C(C)C)c(O)c(O)c(C=NCc3ccco3)c2c1O	23.6%

SMILES	growth
c1ccc(-c2nnc(-c3c[nH]c4ncccc34)s2)cc1	37.2%
Cc1ccc(-c2cc(-c3ccc(C)cc3)nc(NCCNc3ccnc4cc(Cl)ccc34)n2)cc1	24.6%
Cn1cc(-c2noc(C(=O)c3cn(C)c4ncccc34)n2)c2ccccc21	60.6%
Cc1cc(NN=C(c2ccc(O)cc2)c2ccc(O)cc2)c([N+](=O)[O-])cc1[N+](=O)[O-]	14.9%
O=C(C[n+]1ccn(CC(OCc2ccc(Cl)cc2Cl)c2ccc(Cl)cc2Cl)c1)c1ccc(F)cc1 (configuration not stated)	-77.8% (active)
COc1cc(-c2nc(SCCC(C)C)nc(Nc3ccc(S(N)(=O)=O)cc3)c2C#N)cc(OC)c1OC	45.1%
CC(C)=CCC[C@](C)(O)[C@H]1CC[C@]2(C)[C@@H]1CC[C@@H]1[C@@]3(C)CC[C@H](OC(=O)CCC(=O)O)C(C)(C)[C@@H]3CC[C@]12C	45.3% [100 µM]
C=C(C)[C@@H]1CC[C@]2(C)[C@H](CC[C@@H]3[C@@H]([C@@](C)(O)CCC=C(C)C)CC[C@]32C)[C@@]1(C)CCC(=O)O	8.69% [100 µM] (active)
O=C(CCN1CCCCC1)c1ccc2ccccc2c1	112%
O=C(N/N=C/c1c(Cl)cccc1Cl)c1cccc(Nc2ccnc(C(F)(F)F)c2)c1	74.4%
CCc1ccc(C2=C/C(=C/c3ccccc3)C(=O)N2CCc2ccc(S(N)(=O)=O)cc2)cc1	96.3%
COc1cc2c(cc1OCCCCCOc1ccc(-n3c(C)nc4ccccc4c3=O)cc1)N=C[C@@H]1CCCN1C2=O	-26.5% (active)
CCN(CCO)CCC(=O)c1ccc([N+](=O)[O-])cc1	103%
COc1c(B(O)O)cccc1-c1nc2ccc3[nH]ncc3c2c2c1CCC2	47.9%
Cc1ccc(-c2cc(O)c(-c3ccc(C)cc3C)cc2O)c(C)c1	56.6%
C=C(C)[C@@H]1CC[C@]2(c3ncc(C)o3)CC[C@]3(C)[C@H](CC[C@@H]4[C@@](C)(CCC#N)[C@H](C(=C)C)CC[C@]43C)[C@@H]12	-79.1% [100 µM] (active)
